# HP1b binding inh = inhibitors of HP1-beta chromodomain binding to methylated histone tails | AlphaScreen HP1-beta / biotin-H3K9me3 peptide binding | Potency, µM (top dose mostly 114 µM), hits mostly inhibitors | 0.56% of 390,000 active | AID 540317; note: nearly all actives have a fitted effect of over 70% in size
# Target sequence (P83916 whole entry, looked up): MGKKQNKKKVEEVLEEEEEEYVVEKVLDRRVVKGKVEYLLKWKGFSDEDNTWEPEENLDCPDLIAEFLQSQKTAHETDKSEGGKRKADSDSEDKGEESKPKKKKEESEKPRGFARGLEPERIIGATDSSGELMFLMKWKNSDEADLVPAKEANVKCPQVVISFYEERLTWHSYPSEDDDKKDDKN
#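 Compound inhibition of the preformed complex between 50 nM HP1-beta and 50 nM biotinylated H3K9me3 peptide was read by AlphaScreen. Buffer was PBS pH 7.4 with 0.01% Tween-20. Incubations ran 30 min at room temperature, with 10 ug/mL donor/acceptor beads.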
# JMJD2A Tudor = inhibitors of human JMJD2A Tudor domain; 4.4% of 390,000 active; AlphaScreen JMJD2A-Tudor / H3K4me3 peptide binding; Potency, µM (series often up to 114 µM), most hits filed as inhibitors; note: nearly all actives have a fitted effect of over 50% in size
# BAZ2B block = BAZ2B (human) inhibition. AlphaScreen BAZ2B-H3K14Ac peptide displacement. Potency, µM (doses to about 114 µM), most hits filed as inhibitors. 4.4% of 360,000 active; note: nearly all actives have a fitted effect of over 60% in size
#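 BAZ2B (50 nM) with biotin-H3(5-23)K14Ac peptide (50 nM) in PBS pH 7.4, 0.01% Tween-20, preformed 30 min, then compound 30 min at room temperature; top concentration 110uM. AlphaScreen streptavidin donor/nickel chelate acceptor beads (10 ug/mL final), 20 min dark, signal read.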
# Six1-Eya2 blk = blocks human Six1 binding to Eya2; AlphaScreen GST-Six1/His-Eya2 binding, biochemical; hits give low values; 0.56% of 360,000 active; activity change, % (concentration not given with the values); Q15475+O00167; in the data active = activity change below about -65%; inconclusive = mostly about -30% to -63%
#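 Homogeneous AlphaScreen proximity assay pairing GST-Six1 with His-tagged Eya2 (added as 5X mix: 250 nM and 500 nM) in 50 mM Tris pH 8.0, 300 mM NaCl, 1 mM TCEP. Glutathione donor and nickel acceptor beads; 1 h, 37 °C, dark.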
# CtBP-E1A inh = blocks the CtBP interaction with E1A; AlphaScreen GST-E1A/His-CtBP binding, 1536-well; hits give low values; activity change, % (concentration not given with the values); 0.49% of 340,000 active; in the data active = activity change below about -65%; inconclusive = mostly about -30% to -63%
#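 Homogeneous bead-based format: GST-tagged E1A captured on glutathione donor beads, His-tagged CtBP on nickel acceptor beads; compounds precede bead addition by 2 h at 37 °C.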
# G9a inh = G9a (human) methyltransferase inhibition | G9a H3K9 monomethylation, AlphaScreen, 2 h | Potency, µM (highest dose often 102 µM), usual class: inhibitors | 8.8% of 350,000 active; note: nearly all actives have a fitted effect of over 75% in size
# Target sequence (Q96KQ7 913-1193 limits assumed): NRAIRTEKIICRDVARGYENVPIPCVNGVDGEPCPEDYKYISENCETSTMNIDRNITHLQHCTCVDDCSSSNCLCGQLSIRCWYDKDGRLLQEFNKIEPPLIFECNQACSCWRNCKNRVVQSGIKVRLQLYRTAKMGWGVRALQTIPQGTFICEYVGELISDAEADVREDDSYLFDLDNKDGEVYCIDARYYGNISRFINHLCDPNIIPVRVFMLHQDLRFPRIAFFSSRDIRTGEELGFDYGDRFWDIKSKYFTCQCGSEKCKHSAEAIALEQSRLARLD
#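 Using a bead-based AlphaScreen, monomethylated H3K9 product from 2 h room-temperature reactions (G9a 20 nM, peptide 500 nM, SAM 20 uM) was detected with 0.5 ug/mL rabbit anti-H3K9me1 antibody.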
# Hits are given with their value; 0 = inactive; ? = inconclusive; - = no result shown; ! = a repeat was not active; [ ] = remark or other dose. Shown are actives, neighbours in structure and some others; about 10% of the full set was active somewhere. Unless noted, calls come from the whole dose curve; as a rule, active = well fitted inhibition curve with a large enough effect; inconclusive = small, poorly fitted or top-dose-only effect; inactive = no such curve, though single readings can be large or run the other way.
SMILES,HP1b binding inh,JMJD2A Tudor,BAZ2B block,Six1-Eya2 blk,CtBP-E1A inh,G9a inh
CCOC(=O)/C(=N\Nc1cccc(Cl)c1)Sc1nnc(-c2ccc(OC)cc2)n1C,0,0,0,0,0,8.9µM
COc1cccc(C2C(C(=O)Nc3ccccc3)=C(C)N=c3s/c(=C/c4ccc(OCC(=O)O)cc4)c(=O)n32)c1 (centres undefined),0,0,0,0,0,0
NNC(=O)CNC(=O)Nc1n[nH]c(=S)s1,-,-,-,0,0,-
COc1ccc(S(=O)(=O)NCc2ccccn2)cc1NC(=O)c1ccccc1C,0,1µM,?,0,0,0
Cc1c(C(=O)Nc2ccc(S(N)(=O)=O)cc2)oc2ccc(Cl)cc12,0,0,0,0,0,-
CCC(C)NC(=O)CSc1nc2n[nH]c(C)c2c(=N)n1-c1ccc(OC)cc1 (centres undefined),0,0,0,-74,-85,0[2.33 µM]
CC1CCN(C(=O)CCc2ccc(S(=O)(=O)NC(C)C)cc2)CC1,0,0,0,0,0,0
Cc1ccc(Nc2nc(C3CC3)cs2)cc1,-,-,0,-,-,40µM
COc1ccc(C(=O)NNc2ccccc2)cc1,0,0,?,0,0,8.9µM
CC(CNC(=O)C1CCN(S(=O)(=O)c2ccc3c(ccn3C)c2)CC1)c1ccccc1 (centres undefined),0,0,0,-,-,0
CC1CN(CCCCOc2ccc(Cl)c3ccccc23)CC(C)O1 (centres undefined),0,11µM,?,0,0,-
COc1ccc(-n2c(O)c(/C=N/NS(=O)(=O)c3ccc(C)cc3)c3ccccc3c2=O)cc1OC,0,?,?,0,0,11µM
O=C(O)c1cccnc1SC1CC(=O)N(c2cccc(C(F)(F)F)c2)C1=O (centres undefined),0,0,0,0,0,35µM
CCCCNC(=S)N1CCN(CC)CC1,?,44.7µM,50.1µM,0,0,-
O=[N+]([O-])c1cc([N+](=O)[O-])c2nonc2c1Nc1ccccc1O,0,0,0,0,0,?
Cc1ccc(S(=O)(=O)N(Cc2n[nH]c(=S)n2-c2ccccc2)c2cccc(Cl)c2)cc1,0,0,?,0,0,-
COC(=O)[C@@]1(Cc2ccc(F)cc2)[C@H]2c3cc(C(=O)N4CCCC4)n(C)c3C[C@H]2CN1C(=O)c1ccccc1,-,-,-,0,0,-
O=C(NNc1ccnc2cc(Cl)ccc12)C1CCCCC1,0,0,0,0,0,0
CCOC(=O)c1ccccc1-c1csc(NS(=O)(=O)c2ccc(Cl)cc2)n1,0,0,56.2µM,0,0,0
COc1ccc(-c2cc(C3CCN(Cc4ccc([N+](=O)[O-])cc4)CC3)[nH]n2)cc1,?,44.7µM,?,0,0,44.7µM
CC(=O)c1ccc(N2CCN(C(=O)CN3C(=O)NC4(CCCCC4)C3=O)CC2)c(F)c1,0,0,0,0,0,0
Oc1ccc(C[C@H]2CNC(=S)N2C[C@H]2CCCN2C[C@H](Cc2ccccc2)N2C[C@H](Cc3ccccc3)N(CC3CCCCC3)C2=S)cc1,-,-,-,0,0,-
CCOC(=O)CN(C(=O)CSc1nnc(-c2ccncc2)n1CCCN(C)C)c1ccccc1,?,?,50µM,0,0,2.8µM
O=C(N/N=C\c1cc(Br)ccc1O)c1ccc(S(=O)(=O)N2CCCCC2)cc1,0,?,0,0,0,0
O=C(OCC(=O)N1CCNC1=O)c1ccccc1Cl,-,-,-,0,0,-
SMILES,HP1b binding inh,JMJD2A Tudor,BAZ2B block,Six1-Eya2 blk,CtBP-E1A inh,G9a inh
Cc1ccc(CN2CCN(/N=C/C=C/c3ccccc3[N+](=O)[O-])CC2)cc1,17.8µM,14.1µM,20µM,?,-75.8,20µM
COc1ccc(Br)cc1/C=C/C(=O)NC(=S)Nc1ccc(Cl)c(C(=O)O)c1,0,0,?,0,-,32µM
C=CCOc1cccc(/C=C2\C(=O)N(Cc3ccc(C)cc3)C(C)=C2C(=O)OC)c1,0,0,0,0,0,0
COc1cccc(NC(=O)CN(C)C(=O)c2cc3c(s2)CCC3)c1,0,?,56µM,0,0,0[0.501 µM]
COc1ccc(-c2cc(C(F)(F)F)n3nc(C(=O)Nc4sc5c(c4C#N)CCC(C)C5)cc3n2)cc1OC (centres undefined),0,0,0,-,-,0
COc1ccccc1C1/C(=C(/O)c2ccc(Cl)cc2)C(=O)C(=O)N1CCN1CCOCC1 (centres undefined),0,?,?,0,0,?
O=C1/C(=C\c2cc(Br)cc(Br)c2O)SC(=S)N1Cc1ccccc1,32µM,28µM,10µM,0,0,0[2.33 µM]
O=C(CC1(O)C(=O)Nc2ccccc21)c1ccc2c(c1)OCO2 (centres undefined),0,0,0,0,0,0
COC(=O)Cc1cn(-c2ncc(C(F)(F)F)cc2Cl)c2ccccc12,0,0,0,0,0,0
O=C(NCCC(=O)N(Cc1ccco1)Cc1cccs1)c1ccc(Br)cc1,0,0,0,0,0,0
CCn1c(C)cc(/C=C2\NC(=O)N(Cc3ccccc3)C2=O)c1C,0,89.1µM,0,0,0,12.6µM
CCN(CC)C(=O)C1=C(C)N(Cc2ccc(C(C)(C)C)cc2)C(=O)C(CC(=O)NCc2ccco2)C1 (centres undefined),-,-,-,0,0,-
Cc1ccc(-c2n[nH]c(=S)n2/N=C/c2ccc(C(=O)O)cc2)cc1,0,3.2µM,0,0,0,3.2µM
COC(=O)CN1C(=S)N(c2ccc(Cl)cc2)C(=O)C1CC(=O)Nc1ccc(F)cc1 (centres undefined),0,0,0,0,0,50µM
O=C(Nc1c(F)cc(F)cc1Br)c1cc(S(=O)(=O)N2CCN(c3ccccn3)CC2)ccc1F,0,?,?,0,-,50µM
Cc1ccc(CCNC(=O)C2CCCN(Cc3nc(-c4cccc(Cl)c4)oc3C)C2)cc1 (centres undefined),0,0,0,-,-,0
CCN(CC)c1ccc(NC(=O)C2CCN(c3nnc(-n4cccc4)s3)CC2)c(C)c1,0,0,0,-,-,4µM
COc1ccccc1-c1nc(NCc2cccnc2)c2ccccc2n1,-,-,-,-,-,0[0.501 µM]
c1ccc(CNc2ccccn2)cc1,0,0,0,0,-,0
O=[N+]([O-])c1ncccc1OCc1ccc(Cl)c(Cl)c1,0,0,0,0,0,0
CC(C)(C)Cc1nnc(NC(=O)CN2C(=O)c3ccccc3C2=O)s1,?,0,0,0,0,35µM
Cc1ccccc1OCCC(=O)Nc1cc(S(=O)(=O)N2CCCCC2)ccc1N1CCN(C)CC1,0,0,-,0,-,-
Cc1cc(NC(=O)CN2CCN(c3ccccc3O)CC2)no1,0,79.4µM,0,0,0,?
O=C(c1ccc(F)cc1)C1CCN(CCn2c(=O)[nH]c3ccccc3c2=O)CC1,0,0,?,0,0,0.79µM!
CCCN(CCC)C(=S)NC(=O)c1ccc(-c2ccccc2)cc1,0,50µM,?,0,0,0[12.7 µM]
CCOC(=O)C1=C(C)N=c2sc(=C(C)C)c(=O)n2C1c1ccc(N(C)C)cc1 (centres undefined),0,89µM,-,0,0,-

# High-throughput results as filed in PubChem.
